38 compounds from PubChem BioAssay (NCI) can be followed below.

Molecules are shown by their SMILES. The panel holds about 83,000 compounds, 20% with a hit somewhere; the sample as a whole holds those more often.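 48-hour exposure, single concentration, 96-well plates; percent growth endpoint where 0 means no net growth. Active: below 10.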 Values without a mark were called inactive. Calls of active or inactive are those of the source.

One experiment has as its system A498 renal. Put plainly: NCI-60 one-dose screen, 48 h (100 = growth as untreated, 0 = no growth, -100 = all killed). As to conditions: 10 µM unless noted.
In the case of `C=CCn1c(SCC(=O)Nc2ccc(C(=O)/C=C/c3ccc(Cl)cc3)cc2)nnc1-c1c[nH]c2ccccc12`, the growth was 91.4%.

With `O=C(NNc1nc2cc(F)c(F)cc2n2c(CN3CC4CNCC4C3)ccc12)c1cnccn1` (stereo unspecified), the growth was 35.1%.

With `COc1ccc2c(c1)c(CC(=O)[Se]CC#N)c(C)n2C(=O)c1ccc(Cl)cc1`, the growth was -17.1% (active).

As for `O=C(NNc1nc2cc(F)ccc2n2c(CN3CCC(O)C3)ccc12)c1cnccn1` (stereo unspecified), the growth is 26.2%.

Take `COc1ccc(COc2ccc(/C=C3\C(=O)Nc4ccccc43)cc2OC)cc1`: the growth was 110%.

As to `O=C(NNc1nc2cc(F)ccc2n2c(CO)ccc12)c1cnccn1`, the growth was 8.46% (active).

As to `N#Cc1cn(Cc2ccc(Cl)cc2Cl)c(C(=O)c2ccc(Br)cc2)c1N`, the growth is 86.7%.

For `O=C(CN1CCN(c2cc(=O)n(-c3ccccc3)c3ccccc23)CC1)Nc1nc(-c2ccccc2)cs1`, the growth was 66.2%.

Turning to `COc1ccc(CCOc2cc3c(cc2OC)CCN(C(=O)NCc2cocn2)C3c2ccc(C)cc2C)cc1` (stereo unspecified), the growth is -2.94% (active).

Regarding `COc1ccc(Oc2ccc(/C=N/NC(=O)CSc3nc4ccccc4c(=O)n3-c3ccc(Cl)cc3)cc2)cc1`, the growth was 72.9%.

Take `N#Cc1cccc(CN2CCC3=C(C2)C(=O)N(Cc2ccc(Cl)cc2)C2=NCCCN23)c1`: the growth was 15.4%.

Turning to `O=C(NNc1nc2cc(F)ccc2n2c(CN3CC4CNCC4C3)ccc12)c1cnccn1` (stereo unspecified), the growth was 36.9%.

Consider `CCOc1ccccc1NC1=C(Cl)C(=O)c2nc(C)ccc2C1=O`, for which the growth was 78.8%.

In the case of `CCCCCc1ccc(S(=O)(=O)Nc2cccc(-c3csc(NC(=O)CCCCCN4CCN(CCO)CC4)n3)c2)cc1`, the growth is 76.8%.

For `CCOc1ccc(NC2=C(Cl)C(=O)c3nc(C)ccc3C2=O)cc1`, the growth is 101%.

In the case of `COc1cc(/C=C2\C(=O)Nc3ccccc32)ccc1OCc1ccc(Cl)cc1`, the growth was 115%.

Turning to `COc1cc(-c2nc(SCCC(C)C)nc(NNC(=O)c3ccncc3)c2C#N)cc(OC)c1OC`, the growth was 41.9%.

Regarding `O=C(NNc1nc2cc(F)cc(F)c2n2cccc12)c1cnccn1`, the growth was 11.1%.

For `O=C(CCn1cc[n+](CC(=O)c2ccc(-c3ccccc3)cc2)c1)Nc1cccc2cccnc12`, the growth is 98.8%.

Take `COc1c(N2CC3CCCNC3C2)c(F)cc2c(=O)c(C(=O)N/N=C/c3ccc4c(c3)OCO4)cn(C3CC3)c12` (stereo unspecified): the growth is 105%.

`COc1ccc(/C=C(/C)c2ccc3ccc(OC)cc3[o+]2)c(O)c1`: the growth was 110%.

Turning to `CN(C)CCNC(=O)c1ccc(-c2nc3ccc4[nH]ncc4c3c3c2CCC3)cc1`, the growth was -63.6% (active).

Regarding `COc1ccccc1NC1=C(Cl)C(=O)c2nc(C)ccc2C1=O`, the growth is 71.8%.

Regarding `CCNC(=O)N1CCc2cc(OC)c(OCCc3ccc(OC)cc3)cc2C1c1ccc(Cl)cc1C` (stereo unspecified), the growth was -12.8% (active).

`Cc1cc2nc(C(Cl)Cl)nc(-c3cccs3)n2n1`: the growth was -40.7% (active).

For the compound `CN(C)CCNC(=O)c1ccc(-c2nc3ccc4[nH]ncc4c3c3c2COCC3)cc1`, the growth was -60.4% (active).

In the case of `CN1CCN(Cc2ccc(NC(=O)c3cncc(C#Cc4cnc5ccc(OCC(C)(C)O)nn45)c3)cc2C(F)(F)F)CC1`, the growth was -84.1% (active).

For the compound `Nc1ncc(-c2ccc3ncnc(Nc4cccc(Cl)c4F)c3c2)cn1`, the growth was -10.7% (active).

For `COc1ccc(/C=C/C(=O)c2cccc(NC(=O)CSc3nc4ccccc4c(=O)n3-c3ccccc3)c2)cc1OC`, the growth is 99.4%.

On to `O=C(NNc1nc2cc(F)ccc2n2c(CN3CCCC3)ccc12)c1cnccn1`, for which the growth was -1.87% (active).

In the case of `CC/C(=C/c1c(O)cccc1OC)c1ccc2c(OC)cccc2[o+]1`, the growth is 102%.

For `CS(=O)(=O)Nc1cc(-c2ccc3ncc(C#N)c(NCc4ccccc4F)c3c2)cnc1Cl`, the growth is -42.9% (active).

In the case of `COc1ccccc1-n1cc(C#N)c(N)c1C(=O)c1ccc(Cl)cc1`, the growth was 57%.

Consider `N=c1c2cc(-c3ccccc3)oc2ncn1/N=C/c1ccc(Cl)cc1`, for which the growth was 99.7%.

For `C=CCn1c(SCC(=O)Nc2ccc(C(=O)/C=C/c3cc(OC)c(OC)c(OC)c3)cc2)nnc1-c1c[nH]c2ccccc12`, the growth is 44%.

For `COC(=O)C[Se]C(=O)Cc1c(C)n(C(=O)c2ccc(Cl)cc2)c2ccc(OC)cc12`, the growth was 70.6%.

As to `COc1ccc(NC2=C(Cl)C(=O)c3nc(C)ccc3C2=O)cc1OC`, the growth was 82.6%.

With `NC(N)=Nc1ccc(Oc2cccc(NC(N)=Nc3ccc(I)cc3F)c2)cc1`, the growth was 86.8%.

The next experiment relates to CCRF-CEM leukemia. Described as above. The note with it: 10 µM unless noted.
`C=CCn1c(SCC(=O)Nc2ccc(C(=O)/C=C/c3ccc(Cl)cc3)cc2)nnc1-c1c[nH]c2ccccc12`: the growth is 75.3%.

Turning to `O=C(NNc1nc2cc(F)c(F)cc2n2c(CN3CC4CNCC4C3)ccc12)c1cnccn1` (stereo unspecified), the growth is 9.82% (active).

For the compound `COc1ccc2c(c1)c(CC(=O)[Se]CC#N)c(C)n2C(=O)c1ccc(Cl)cc1`, the growth is 8.66% (active).

With `O=C(NNc1nc2cc(F)ccc2n2c(CN3CCC(O)C3)ccc12)c1cnccn1` (stereo unspecified), the growth is 10.3%.

With `COc1ccc(COc2ccc(/C=C3\C(=O)Nc4ccccc43)cc2OC)cc1`, the growth was 104%.

For the compound `O=C(NNc1nc2cc(F)ccc2n2c(CO)ccc12)c1cnccn1`, the growth was 7.36% (active).

On to `N#Cc1cn(Cc2ccc(Cl)cc2Cl)c(C(=O)c2ccc(Br)cc2)c1N`, for which the growth was 108%.

For `O=C(CN1CCN(c2cc(=O)n(-c3ccccc3)c3ccccc23)CC1)Nc1nc(-c2ccccc2)cs1`, the growth was 39.6%.

For the compound `COc1ccc(CCOc2cc3c(cc2OC)CCN(C(=O)NCc2cocn2)C3c2ccc(C)cc2C)cc1` (stereo unspecified), the growth was 26.4%.

As for `COc1ccc(Oc2ccc(/C=N/NC(=O)CSc3nc4ccccc4c(=O)n3-c3ccc(Cl)cc3)cc2)cc1`, the growth was 63.5%.

Take `N#Cc1cccc(CN2CCC3=C(C2)C(=O)N(Cc2ccc(Cl)cc2)C2=NCCCN23)c1`: the growth was 37.1%.

With `O=C(NNc1nc2cc(F)ccc2n2c(CN3CC4CNCC4C3)ccc12)c1cnccn1` (stereo unspecified), the growth is 12.1%.

`CCOc1ccccc1NC1=C(Cl)C(=O)c2nc(C)ccc2C1=O`: the growth is -6.33% (active).

On to `CCCCCc1ccc(S(=O)(=O)Nc2cccc(-c3csc(NC(=O)CCCCCN4CCN(CCO)CC4)n3)c2)cc1`, for which the growth is 46.7%.

`CCOc1ccc(NC2=C(Cl)C(=O)c3nc(C)ccc3C2=O)cc1`: the growth was 0.626% (active).

On to `COc1cc(/C=C2\C(=O)Nc3ccccc32)ccc1OCc1ccc(Cl)cc1`, for which the growth was 94.9%.

For `COc1cc(-c2nc(SCCC(C)C)nc(NNC(=O)c3ccncc3)c2C#N)cc(OC)c1OC`, the growth is 95.8%.

As to `O=C(NNc1nc2cc(F)cc(F)c2n2cccc12)c1cnccn1`, the growth was 10.6%.

Regarding `O=C(CCn1cc[n+](CC(=O)c2ccc(-c3ccccc3)cc2)c1)Nc1cccc2cccnc12`, the growth is 78.4%.

As for `COc1c(N2CC3CCCNC3C2)c(F)cc2c(=O)c(C(=O)N/N=C/c3ccc4c(c3)OCO4)cn(C3CC3)c12` (stereo unspecified), the growth was 31.7%.

For `COc1ccc(/C=C(/C)c2ccc3ccc(OC)cc3[o+]2)c(O)c1`, the growth was 11.2%.

With `CN(C)CCNC(=O)c1ccc(-c2nc3ccc4[nH]ncc4c3c3c2CCC3)cc1`, the growth is 3.51% (active).

As to `COc1ccccc1NC1=C(Cl)C(=O)c2nc(C)ccc2C1=O`, the growth is -4.94% (active).

As for `CCNC(=O)N1CCc2cc(OC)c(OCCc3ccc(OC)cc3)cc2C1c1ccc(Cl)cc1C` (stereo unspecified), the growth was 38.2%.

As to `Cc1cc2nc(C(Cl)Cl)nc(-c3cccs3)n2n1`, the growth is 59.8%.

As for `CN(C)CCNC(=O)c1ccc(-c2nc3ccc4[nH]ncc4c3c3c2COCC3)cc1`, the growth is 2.22% (active).

Turning to `CN1CCN(Cc2ccc(NC(=O)c3cncc(C#Cc4cnc5ccc(OCC(C)(C)O)nn45)c3)cc2C(F)(F)F)CC1`, the growth is 6.09% (active).

With `Nc1ncc(-c2ccc3ncnc(Nc4cccc(Cl)c4F)c3c2)cn1`, the growth is 65.6%.

Turning to `COc1ccc(/C=C/C(=O)c2cccc(NC(=O)CSc3nc4ccccc4c(=O)n3-c3ccccc3)c2)cc1OC`, the growth was 115%.

`O=C(NNc1nc2cc(F)ccc2n2c(CN3CCCC3)ccc12)c1cnccn1`: the growth is 6.67% (active).

Turning to `CC/C(=C/c1c(O)cccc1OC)c1ccc2c(OC)cccc2[o+]1`, the growth was 102%.

Turning to `CS(=O)(=O)Nc1cc(-c2ccc3ncc(C#N)c(NCc4ccccc4F)c3c2)cnc1Cl`, the growth is 13.3%.

For the compound `COc1ccccc1-n1cc(C#N)c(N)c1C(=O)c1ccc(Cl)cc1`, the growth was 76.3%.

With `N=c1c2cc(-c3ccccc3)oc2ncn1/N=C/c1ccc(Cl)cc1`, the growth is 71.2%.

In the case of `C=CCn1c(SCC(=O)Nc2ccc(C(=O)/C=C/c3cc(OC)c(OC)c(OC)c3)cc2)nnc1-c1c[nH]c2ccccc12`, the growth is 5.4% (active).

Consider `COC(=O)C[Se]C(=O)Cc1c(C)n(C(=O)c2ccc(Cl)cc2)c2ccc(OC)cc12`, for which the growth is 50.1%.

Turning to `COc1ccc(NC2=C(Cl)C(=O)c3nc(C)ccc3C2=O)cc1OC`, the growth is 15.3%.

As to `NC(N)=Nc1ccc(Oc2cccc(NC(N)=Nc3ccc(I)cc3F)c2)cc1`, the growth is 77.3%.
